Measurements: PubChem BioAssay AID720517 (National Center for Advancing Translational Sciences (NCATS), 2013)
Inconclusive results are not listed. Activity calls are given as the source filed them. The call rests on the fitted dose curve; in most records, active means well fitted activation curve with a large enough effect; inconclusive means small, poorly fitted or top-dose-only effect; inactive means flat fitted curve, though single readings scatter.

Experiment: qHTS for Inhibitors of Cell Surface uPA Generation: FP59 Counterscreen for Cherry-picked Compounds; on activity (protection from FP59): 0% is about no effect
Conditions: FP59 anthrax toxin cytotoxicity counterscreen, cells; series mostly up to 115 µM; activity (protection from FP59): at the top concentration
Potency means the concentration at half of the fitted maximal effect.

| Compound | activity (protection from FP59) | Potency |
| --- | --- | --- |
| CNC(=S)N1C2CCCC1CC(NC(=O)c1ccc(F)cc1)C2 (centres undefined) | -1.37% (inactive) |  |
| O=C1C=C(NNC(=O)c2ccncc2)CC(c2ccccc2)C1 (centres undefined) | -0.302% (inactive) |  |
| COCCN(C(=O)c1ccccc1OC)c1nnc(C)s1 | -1.25% (inactive) |  |
| COc1ccc(NS(=O)(=O)c2cc(NS(=O)(=O)c3cc(C(=O)O)ccc3OC)ccc2C)cc1 | -1.08% (inactive) |  |
| Cc1c(NC(=S)Nc2ccc(Cl)cc2)c(=O)n(-c2ccccc2)n1C | -1.05% (inactive) |  |
| CC1CC(=O)Nc2ccccc2N1C(=O)Cn1cnc2ccc(Br)cc2c1=O (centres undefined) | -1.21% (inactive) |  |
| O=C1N[C@@H](Cc2c[nH]c3ccccc23)C(=O)N[C@H]1Cc1ccccc1 | -1.34% (inactive) |  |
| CCCCN(CC(=O)NCc1ccc(F)cc1)C(=O)c1ccco1 | -1.31% (inactive) |  |
| O=C(NNC(=O)C1CC(c2cccs2)=NO1)Nc1ccccc1 (centres undefined) | -1.35% (inactive) |  |
| Cc1ccc2nc(Nc3ccc(Cl)cc3)c3nncn3c2c1 | -1.11% (inactive) |  |
| O=C(COc1ncnc2sccc12)Nc1cccc(S(=O)(=O)N2CCCC2)c1 | -1.04% (inactive) |  |
| O=C(COc1cc2oc(=O)cc(-c3ccccc3)c2cc1Cl)NC(Cc1c[nH]c2ccc(O)cc12)C(=O)O (centres undefined) | -1.31% (inactive) |  |
| CC1CN(C(=O)CCC(=O)NCc2ccccc2)c2ccccc2S1 (centres undefined) | -1.06% (inactive) |  |
| C[C@H]([C@H](O)c1ccccc1)N(C)C(=O)CN | -0.116% (inactive) |  |
| COc1ccccc1C(=O)NCc1ccccc1 | -1.46% (inactive) |  |
| O=C(Nc1c(C(=O)O)oc2ccc(Br)cc12)c1ccccc1 | -0.512% (inactive) |  |
| Cc1nc2ccc(Br)cn2c1C(=O)N/N=C\c1ccccc1Cl | -1.29% (inactive) |  |
| CCCCNc1nnc(SCC(=O)c2c(N)n(CCC)c(=O)[nH]c2=O)s1 | -1.3% (inactive) |  |
| CN(C)c1ccc(S(=O)(=O)N2CCC(Cc3ccccc3)CC2)cn1 | 0.212% (inactive) |  |
| CC(=O)c1ccc(NC(=O)CN2CCN(c3ccccc3)CC2)cc1 | -1.25% (inactive) |  |

| Compound | activity (protection from FP59) | Potency |
| --- | --- | --- |
| CC(=O)n1cc(/C=N/NC(=O)c2ccc([N+](=O)[O-])cc2)c2ccccc21 | -1.52% (inactive) |  |
| CN(C)CCNC(=O)Nc1ccc([N+](=O)[O-])cc1 | -1.32% (inactive) |  |
| O=C(O)C(Nc1nc(C(F)(F)F)nc2ccccc12)c1ccccc1 (centres undefined) | -1.46% (inactive) |  |
| Cc1ccc([C@H]2C(C(=O)O)=CC[C@@H](c3cccc(C)c3)N2S(=O)(=O)c2ccc(C)cc2)cc1 | -0.513% (inactive) |  |
| COc1cc(NC(=S)NCCc2ccc(S(N)(=O)=O)cc2)c(OC)cc1Cl | -1.42% (inactive) |  |
| CC1CCCN(C(=O)c2ccc(CNc3c(N4CCCCC4)c(=O)c3=O)cc2)C1 (centres undefined) | -1.34% (inactive) |  |
| CS(=O)(=O)Nc1cccc(C2=NN(S(=O)(=O)c3ccccc3)C(c3ccco3)C2)c1 (centres undefined) | -1.08% (inactive) |  |
| CS/C(=C\[N+](=O)[O-])Nc1ccccc1 | -1.4% (inactive) |  |
| Cc1ccc(S(=O)(=O)NC(=O)Nc2nccs2)cc1 | -1.39% (inactive) |  |
| C=CC(=O)N1C/C(=C/c2ccccc2)C(=O)/C(=C\c2ccccc2)C1 |  | 13.1 µM (active) |
| CC(C)NCC1CCc2cc(CO)c([N+](=O)[O-])cc2N1 (centres undefined) | -1.37% (inactive) |  |
| COc1cc(N/C(N)=N/c2nc(C)cc(C)n2)cc(OC)c1 | -1.6% (inactive) |  |
| CC1(C)S[C@@H]2[C@H](NC(=O)C(C(=O)O)c3ccccc3)C(=O)N2[C@H]1C(=O)O (some centres undefined) | -1.39% (inactive) |  |
| COc1ccccc1NC(=O)COc1ccc(C(=O)NCc2ccccc2)cc1OC | 0.667% (inactive) |  |
| CC(C)C(=O)Nc1nnc(SCc2cccc(F)c2)s1 | -1.27% (inactive) |  |
| O=C(CCS(=O)(=O)c1ccc2c(c1)NC(=O)CS2)NCc1cccs1 | -0.809% (inactive) |  |
| COc1cc(CNCc2ccc3c(c2)OCO3)c([N+](=O)[O-])cc1OC | -1.32% (inactive) |  |
| COc1ccc(NC(=O)Nc2nnc(N3CCCCC3C)s2)cc1OC (centres undefined) | -1.42% (inactive) |  |
| COC(=O)c1c(NC(=O)c2c(OC)cccc2OC)sc2c1C(C(=O)OC)CC2 (centres undefined) | 12.7% (inactive) |  |
